# Measurements taken from the supplement of paper PMC8728848.
# This is one part of a sample in which the strongest signals are shown more often than they occur.
# B1: Cohesin-hDC-ASGPR (Homo sapiens) (protein)
# chain: LDDLDAVRIKVDTVNAKPGDTVRIPVRFSGIPSKGIANCDFVYSYDPNVLEIIEIEPGDIIVDPNPDKSFDTAVYPDRKIIVFLFAEDSGTGAYAITKDGVFATIVAKVKEGAPNGLSVIKFVEVGGFANNDLVEQKTQFFDGGANVGDTTEPATPTTPVTTPTTTDDLDAASQNSKFQRDLVTLRTDFSNFTSNTVAEIQALTSQGSSLEETIASLKAEVEGFKQERQAGVSELQEHTTQKAHLGHCPHCPSVCVPVHSEMLLRVQQLVQDLKKLTCQVATLNNNASTEGTCCPVNWVEHQDSCYWFSHSGMSWAEAEKYCQLKNAHLVVINSREEQNFVQKYLGSAYTWMGLSDPEGAWKWVDGTDYATGFQNWKPGQPDDWQGHGLGGGEDCAHFHPDGRWNDDVCQRPYHWVCEAGLGQTSQESHHHHHH
# Tests used:
# Assay in all cases: glycan array binding signal (z-score within array); higher = stronger binding
# Conditions in all cases: glycan notation: IUPAC condensed, linker removed
# Fuc(a1-2)Gal = biological target: Fuc(a1-2)Gal
# How it was run: (§1)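 Glycan array data were curated from 3228 arrays in the Consortium for Functional Glycomics database and kept only where the protein sequence was available. Glycan names were converted to IUPAC-condensed notation, and columns mapping to the same glycan were averaged. The binding signal is a within-array Z-score, averaged across arrays of the same protein sequence at different concentrations or buffers and across linkers. Negative Z-scores can be read as non-binding.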
# [1] = biological target: Fuc(a1-2)Gal(b1-4)GlcNAc(b1-6)GalNAc
# How it was run: as §1
# [2] = biological target: Fuc(a1-2)Gal3S(b1-4)GlcNAc
# How it was run: as §1
# [3] = biological target: Fuc(a1-2)Gal6S(b1-3)GlcNAc
# How it was run: as §1
# [4] = biological target: Fuc(a1-2)[Gal(a1-3)]Gal(b1-3)GlcNAc(b1-3)GalNAc
# How it was run: as §1
# [5] = biological target: Fuc(a1-2)[Gal(a1-3)]Gal(b1-3)GlcNAc(b1-6)GalNAc
# How it was run: as §1
# [6] = biological target: Fuc(a1-2)[Gal(a1-3)]Gal(b1-4)[Fuc(a1-3)]Glc
# How it was run: as §1
# [7] = biological target: Fuc(a1-2)[Gal(a1-4)]Gal(b1-4)GlcNAc
# How it was run: as §1
# [8] = biological target: Fuc(a1-2)[GalNAc(a1-3)]Gal(b1-3)GalNAc(a1-3)[Fuc(a1-2)]Gal(b1-4)GlcNAc
# How it was run: as §1
# [9] = biological target: Fuc(a1-2)[GalNAc(a1-3)]Gal(b1-3)GlcNAc(b1-2)Man(a1-3)[Fuc(a1-2)[GalNAc(a1-3)]Gal(b1-3)GlcNAc(b1-2)Man(a1-6)]Man(b1-4)GlcNAc(b1-4)GlcNAc
# How it was run: as §1
# [10] = biological target: Fuc(a1-2)[GalNAc(a1-3)]Gal(b1-4)GlcNAc(b1-2)Man
# How it was run: as §1
# [11] = biological target: Fuc(a1-2)[GalNAc(a1-3)]Gal(b1-4)GlcNAc(b1-3)Gal(b1-4)GlcNAc(b1-3)Gal(b1-4)GlcNAc
# How it was run: as §1
# [12] = biological target: Fuc(a1-2)[GalNAc(a1-4)]Gal(b1-4)GlcNAc
# How it was run: as §1
# [13] = biological target: Fuc(a1-3)[Gal(b1-4)]GlcNAc(b1-2)Man(a1-3)[Fuc(a1-3)[Gal(b1-4)]GlcNAc(b1-2)Man(a1-6)]Man(b1-4)GlcNAc(b1-4)[Fuc(a1-6)]GlcNAc
# How it was run: as §1
# [14] = biological target: Fuc(a1-3)[Gal(b1-4)]GlcNAc(b1-3)GalNAc
# How it was run: as §1
# [15] = biological target: Gal(a1-3)Gal(b1-3)GlcNAc(b1-6)GalNAc
# How it was run: as §1
# [16] = biological target: Gal(a1-3)Gal(b1-3)[Fuc(a1-4)]GlcNAc(b1-2)Man(a1-3)[Gal(a1-3)Gal(b1-3)[Fuc(a1-4)]GlcNAc(b1-2)Man(a1-6)]Man(b1-4)GlcNAc(b1-4)GlcNAc
# How it was run: as §1
# Gal(a1-3)Gal(b1-4)Glc = biological target: Gal(a1-3)Gal(b1-4)Glc
# How it was run: as §1
# [17] = biological target: Gal(a1-3)Gal(b1-4)GlcNAc(b1-3)GalNAc
# How it was run: as §1
# [18] = biological target: Gal(b1-3)GlcNAc(b1-3)Gal(b1-4)GlcNAc(b1-2)[Gal(b1-3)GlcNAc(b1-3)Gal(b1-4)GlcNAc(b1-6)]Man(a1-6)[Gal(b1-3)GlcNAc(b1-3)Gal(b1-4)GlcNAc(b1-2)Man(a1-3)]Man(b1-4)GlcNAc(b1-4)[Fuc(a1-6)]GlcNAc
# How it was run: as §1
# [19] = biological target: Gal(b1-4)GlcNAc(b1-2)Man(a1-3)[Gal(b1-4)GlcNAc(b1-2)Man(a1-6)]Man(b1-4)GlcNAc(b1-4)GlcNAc
# How it was run: as §1
# [20] = biological target: Gal(b1-4)GlcNAc(b1-2)[Gal(b1-4)GlcNAc(b1-4)]Man(a1-3)[Gal(b1-4)GlcNAc(b1-2)[Gal(b1-4)GlcNAc(b1-6)]Man(a1-6)]Man(b1-4)GlcNAc(b1-4)GlcNAc
# How it was run: as §1
# [21] = biological target: Gal(b1-4)GlcNAc(b1-2)[Gal(b1-4)GlcNAc(b1-6)]Man(a1-6)[Gal(b1-4)GlcNAc(b1-2)Man(a1-3)]Man(b1-4)GlcNAc(b1-4)[Fuc(a1-6)]GlcNAc
# How it was run: as §1
# [22] = biological target: Gal(b1-4)GlcNAc(b1-3)Gal(b1-4)GlcNAc(b1-2)[Gal(b1-4)GlcNAc(b1-3)Gal(b1-4)GlcNAc(b1-6)]Man(a1-6)[Gal(b1-4)GlcNAc(b1-3)Gal(b1-4)GlcNAc(b1-2)Man(a1-3)]Man(b1-4)GlcNAc(b1-4)GlcNAc
# How it was run: as §1
# [23] = biological target: Gal3S(b1-3)[Fuc(a1-4)]GlcNAc
# How it was run: as §1
# GalNAc(a1-3)GalNAc = biological target: GalNAc(a1-3)GalNAc
# How it was run: as §1
# [24] = biological target: GalNAc(a1-3)GalNAc(b1-3)Gal(a1-4)Gal(b1-4)GlcNAc
# How it was run: as §1
# [25] = biological target: GalNAc(b1-3)Gal(a1-6)Gal(b1-4)Glc
# How it was run: as §1
# [26] = biological target: GalNAc(b1-4)GlcNAc(b1-2)Man
# How it was run: as §1
# [27] = biological target: GalNAc3S(b1-4)[Fuc(a1-3)]GlcNAc
# How it was run: as §1
binder,measurement,setting,value
B1,glycan array binding signal (z-score),Fuc(a1-2)Gal,-0.306
same,glycan array binding signal (z-score),[1],2.81
same,glycan array binding signal (z-score),[2],-0.377
same,glycan array binding signal (z-score),[3],-0.246
same,glycan array binding signal (z-score),[4],-0.407
same,glycan array binding signal (z-score),[5],2.85
same,glycan array binding signal (z-score),[6],-0.481
same,glycan array binding signal (z-score),[7],-0.495
same,glycan array binding signal (z-score),[8],3.55
same,glycan array binding signal (z-score),[9],2.83
same,glycan array binding signal (z-score),[10],2.03
same,glycan array binding signal (z-score),[11],1.93
same,glycan array binding signal (z-score),[12],3.15
same,glycan array binding signal (z-score),[13],-0.501
same,glycan array binding signal (z-score),[14],-0.391
same,glycan array binding signal (z-score),[15],2.9
same,glycan array binding signal (z-score),[16],-0.322
same,glycan array binding signal (z-score),Gal(a1-3)Gal(b1-4)Glc,-0.483
same,glycan array binding signal (z-score),[17],-0.475
same,glycan array binding signal (z-score),[18],0.077
same,glycan array binding signal (z-score),[19],-0.447
same,glycan array binding signal (z-score),[20],-0.517
same,glycan array binding signal (z-score),[21],-0.504
same,glycan array binding signal (z-score),[22],1.87
same,glycan array binding signal (z-score),[23],-0.306
same,glycan array binding signal (z-score),GalNAc(a1-3)GalNAc,2.37
same,glycan array binding signal (z-score),[24],1.97
same,glycan array binding signal (z-score),[25],2.84
same,glycan array binding signal (z-score),[26],2.86
same,glycan array binding signal (z-score),[27],-0.502
